Test results: PubChem BioAssay (NCI)
About 83,000 compounds went through this panel and 20% of them were active in at least one assay; those are over-represented in the sample as a whole.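 Single-dose data. Exposure time 48 hours. Values below 10 considered active.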 A number with no mark means an inactive call. Calls of active or inactive are those of the source.

Assays:
Experiment in all cases: NCI-60 one-dose screen, 48 h (100 = growth as untreated, 0 = no growth, -100 = all killed)
Conditions in all cases: 10 µM unless noted
SK-MEL-2 melanoma = system: SK-MEL-2 melanoma
EKVX NSCLC = system: EKVX NSCLC
SN12C renal = system: SN12C renal
UO-31 renal = system: UO-31 renal
TK-10 renal = system: TK-10 renal
ACHN renal = system: ACHN renal
CAKI-1 renal = system: CAKI-1 renal
A498 renal = system: A498 renal
CCRF-CEM leukemia = system: CCRF-CEM leukemia
MOLT-4 leukemia = system: MOLT-4 leukemia

Work on `COc1ccc(-c2cc(-c3cccnc3)nc3sc4c(=O)n(-c5ccc(C)cc5)cnc4c23)cc1OC` yielded a growth (SK-MEL-2 melanoma) of 108%, a growth (EKVX NSCLC) of 86.4% and a growth (SN12C renal) of 92.2%. It also gave a growth (UO-31 renal) of 82%, a growth (TK-10 renal) of 111% and a growth (ACHN renal) of 88.1%. It also gave a growth (CAKI-1 renal) of 76.3%, a growth (A498 renal) of 91% and a growth (CCRF-CEM leukemia) of 105%. For the same compound, the growth (MOLT-4 leukemia) was 97.4%.

`COc1cc2cc(COc3nccc(-c4ccc(Cl)cc4)n3)c(=O)[nH]c2cc1OC` gave a growth (SK-MEL-2 melanoma) of 96.7%, a growth (EKVX NSCLC) of 91% and a growth (SN12C renal) of 69.3%. For the same compound, the growth (UO-31 renal) was 67.2%, the growth (TK-10 renal) was 100% and the growth (ACHN renal) was 102%. The growth (CAKI-1 renal) was 86.5%, the growth (A498 renal) was 76.6% and the growth (CCRF-CEM leukemia) was -20.5% (active). It also gave a growth (MOLT-4 leukemia) of 42.1%.

In the case of `Nc1ccc(Nc2nccc(-c3ccc4ccccc4c3)n2)cc1`, the growth (SK-MEL-2 melanoma) is reported as 5.47% (active), the growth (EKVX NSCLC) is reported as 61% and the growth (SN12C renal) is reported as 46.8%. It also gave a growth (UO-31 renal) of 45.7%, a growth (TK-10 renal) of 58.7% and a growth (ACHN renal) of 45.6%. It also gave a growth (CAKI-1 renal) of 32%, a growth (A498 renal) of 16.6% and a growth (CCRF-CEM leukemia) of 27.3%. The growth (MOLT-4 leukemia) was 20.2%.

`O=C(Nc1ccc(Nc2cc(Nc3ccccc3)ncn2)cc1)Nc1cc(C(F)(F)F)ccc1F` gave a growth (SK-MEL-2 melanoma) of 82.8%, a growth (EKVX NSCLC) of 80.5% and a growth (SN12C renal) of 78.5%. The growth (UO-31 renal) was 65.6%, the growth (TK-10 renal) was 89.5% and the growth (ACHN renal) was 66.9%. For the same compound, the growth (CAKI-1 renal) was 74.4%, the growth (A498 renal) was 75.3% and the growth (CCRF-CEM leukemia) was 71.7%. It also gave a growth (MOLT-4 leukemia) of 63.6%.

`Cc1ccc(-c2nc(/C=N/Nc3cc(C)nc4ccc(Cl)cc34)c(C)o2)cc1` was tested, and the growth (SK-MEL-2 melanoma) was 95.1%, the growth (EKVX NSCLC) was -41.2% (active) and the growth (SN12C renal) was -81.2% (active). The growth (UO-31 renal) was -99.7% (active), the growth (TK-10 renal) was -54.8% (active) and the growth (ACHN renal) was -100% (active). The growth (CAKI-1 renal) was -63.6% (active), the growth (A498 renal) was 67.6% and the growth (CCRF-CEM leukemia) was -51.3% (active). For the same compound, the growth (MOLT-4 leukemia) was -31.3% (active).

Compound `COc1ccc(S(=O)(=O)NCCNc2nccc(-c3c(-c4cccc([N+](=O)[O-])c4)nc4sccn34)n2)cc1` has a growth (SK-MEL-2 melanoma) of 100%, a growth (EKVX NSCLC) of 82.1% and a growth (SN12C renal) of 70.3%. The growth (UO-31 renal) was 49.3%, the growth (TK-10 renal) was 108% and the growth (ACHN renal) was 62.4%. The growth (CAKI-1 renal) was 68.1%, the growth (A498 renal) was 63.7% and the growth (CCRF-CEM leukemia) was 75.2%. It also gave a growth (MOLT-4 leukemia) of 60.7%.

`CN1CCN(Cc2ccc(NC(=O)c3[nH]ncc3Nc3ncnc4c3CCC4)cc2)CC1` was tested, and the growth (SK-MEL-2 melanoma) was 13.6%, the growth (EKVX NSCLC) was 26% and the growth (SN12C renal) was 6.07% (active). For the same compound, the growth (UO-31 renal) was 6.53% (active), the growth (TK-10 renal) was 2.4% (active) and the growth (ACHN renal) was -10.8% (active). The growth (CAKI-1 renal) was 9.41% (active), the growth (A498 renal) was -21.7% (active) and the growth (CCRF-CEM leukemia) was 11.1%. For the same compound, the growth (MOLT-4 leukemia) was -2.96% (active).

In the case of `O=C1c2cc3c(cc2-c2c1c1cc(Cl)c(Cl)cc1c(=O)n2C[C@H](O)CO)OCO3`, the growth (SK-MEL-2 melanoma) is reported as -28.3% (active), the growth (EKVX NSCLC) is reported as 14.2% and the growth (SN12C renal) is reported as -22.2% (active). For the same compound, the growth (UO-31 renal) was -61.3% (active), the growth (TK-10 renal) was -28% (active) and the growth (ACHN renal) was -47.2% (active). The growth (CAKI-1 renal) was -0.657% (active), the growth (A498 renal) was -73.3% (active) and the growth (CCRF-CEM leukemia) was -5.01% (active). The growth (MOLT-4 leukemia) was -24.8% (active).

In the case of `c1ccc(CSc2ncnc3nc[nH]c23)nc1`, the growth (SK-MEL-2 melanoma) is reported as 112%, the growth (EKVX NSCLC) is reported as 99.6% and the growth (SN12C renal) is reported as 98.6%. The growth (UO-31 renal) was 96.4%, the growth (TK-10 renal) was 101% and the growth (ACHN renal) was 105%. For the same compound, the growth (CAKI-1 renal) was 57%, the growth (A498 renal) was 102% and the growth (CCRF-CEM leukemia) was 102%. The growth (MOLT-4 leukemia) was 97.7%.

`COc1ccc(-c2cc(C(=O)N=Nc3c(O)[nH]c4ccccc34)no2)cc1` showed a growth (SK-MEL-2 melanoma) of 97.9%, a growth (EKVX NSCLC) of 97.4% and a growth (SN12C renal) of 94.9%. For the same compound, the growth (UO-31 renal) was 81.5%, the growth (TK-10 renal) was 118% and the growth (ACHN renal) was 107%. The growth (CAKI-1 renal) was 86%, the growth (A498 renal) was 84.6% and the growth (CCRF-CEM leukemia) was 101%. It also gave a growth (MOLT-4 leukemia) of 106%.

With `COc1ccc(C2c3ccc4ccccc4c3Oc3ncnc(N)c32)cc1` (stereo not given) the growth (SK-MEL-2 melanoma) was 71.9%, the growth (EKVX NSCLC) was 45.9% and the growth (SN12C renal) was 96%. The growth (UO-31 renal) was 55.9%, the growth (TK-10 renal) was 113% and the growth (ACHN renal) was 81.3%. For the same compound, the growth (CAKI-1 renal) was 50%, the growth (A498 renal) was 75.2% and the growth (CCRF-CEM leukemia) was 89.2%. It also gave a growth (MOLT-4 leukemia) of 83.4%.

Work on `CCN(CC)CCC(=O)c1ccc(OC)c2ccccc12` yielded a growth (SK-MEL-2 melanoma) of 91.7%, a growth (EKVX NSCLC) of 94% and a growth (SN12C renal) of 106%. For the same compound, the growth (UO-31 renal) was 62.3%, the growth (TK-10 renal) was 60.1% and the growth (ACHN renal) was 105%. It also gave a growth (CAKI-1 renal) of 88.7%, a growth (A498 renal) of 124% and a growth (CCRF-CEM leukemia) of 18.7%. The growth (MOLT-4 leukemia) was 29.1%.
